ChEMBL document CHEMBL1961873, “Compounds: GSK PKIS; Assays: Nanosyn kinase panel” (2012)

Columns and labels:
[1] = target: Serine/threonine-protein kinase 26 (Homo sapiens) (UniProt Q9P289); settings: at 1 µM;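 note: mean inhibition of MST4 kinase activity, reported from the GSK PKIS inhibitor-set screening panel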
[2] = target: Serine/threonine-protein kinase PAK 1 (Homo sapiens) (UniProt Q13153); settings: at 0.1 µM
[3] = target: Serine/threonine-protein kinase PAK 1 (Homo sapiens) (UniProt Q13153); settings: at 1 µM
[4] = target: Serine/threonine-protein kinase PAK 2 (Homo sapiens) (UniProt Q13177); settings: at 0.1 µM
Serine/threonine-protein kinase PAK 2 (Homo sapiens), sequence (Q13177 whole entry): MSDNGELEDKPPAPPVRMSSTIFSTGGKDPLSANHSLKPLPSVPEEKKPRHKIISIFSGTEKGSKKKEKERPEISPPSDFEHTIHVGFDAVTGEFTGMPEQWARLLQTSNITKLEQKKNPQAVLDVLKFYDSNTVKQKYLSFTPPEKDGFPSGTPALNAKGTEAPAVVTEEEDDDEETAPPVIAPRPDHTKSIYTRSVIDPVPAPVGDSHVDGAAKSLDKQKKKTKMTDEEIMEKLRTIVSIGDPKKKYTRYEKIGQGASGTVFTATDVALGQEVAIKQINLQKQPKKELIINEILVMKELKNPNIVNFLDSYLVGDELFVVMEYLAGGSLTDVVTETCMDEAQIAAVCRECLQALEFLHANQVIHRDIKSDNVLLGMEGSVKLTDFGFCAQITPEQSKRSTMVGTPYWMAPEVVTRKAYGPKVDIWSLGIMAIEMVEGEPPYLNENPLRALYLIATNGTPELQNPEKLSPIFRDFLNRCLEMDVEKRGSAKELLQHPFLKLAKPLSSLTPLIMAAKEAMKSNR

[5] = target: Serine/threonine-protein kinase PAK 2 (Homo sapiens) (UniProt Q13177); settings: at 1 µM
[6] = target: Serine/threonine-protein kinase PAK 3 (Homo sapiens) (UniProt O75914); settings: at 0.1 µM
Serine/threonine-protein kinase PAK 3 (Homo sapiens), sequence (O75914 whole entry, looked up): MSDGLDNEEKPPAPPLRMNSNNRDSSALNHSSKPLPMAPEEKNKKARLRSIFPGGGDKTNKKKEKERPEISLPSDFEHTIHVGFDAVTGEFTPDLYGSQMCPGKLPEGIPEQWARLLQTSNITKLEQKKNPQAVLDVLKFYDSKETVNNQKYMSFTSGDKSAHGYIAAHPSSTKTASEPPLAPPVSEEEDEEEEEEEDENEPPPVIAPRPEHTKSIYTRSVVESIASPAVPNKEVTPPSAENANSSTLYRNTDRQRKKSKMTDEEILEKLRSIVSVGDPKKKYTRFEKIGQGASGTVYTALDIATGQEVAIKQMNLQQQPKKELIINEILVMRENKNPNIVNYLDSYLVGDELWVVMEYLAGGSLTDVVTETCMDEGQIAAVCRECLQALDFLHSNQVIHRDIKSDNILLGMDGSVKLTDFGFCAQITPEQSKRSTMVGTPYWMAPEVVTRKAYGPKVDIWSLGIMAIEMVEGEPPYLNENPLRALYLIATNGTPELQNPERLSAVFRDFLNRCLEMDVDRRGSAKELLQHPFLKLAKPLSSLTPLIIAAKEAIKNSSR

[7] = target: Serine/threonine-protein kinase PAK 3 (Homo sapiens) (UniProt O75914); settings: at 1 µM
[8] = target: Serine/threonine-protein kinase PAK 5 (Homo sapiens) (UniProt Q9P286); settings: at 0.1 µM
Serine/threonine-protein kinase PAK 5 (Homo sapiens), sequence (Q9P286 whole entry, looked up): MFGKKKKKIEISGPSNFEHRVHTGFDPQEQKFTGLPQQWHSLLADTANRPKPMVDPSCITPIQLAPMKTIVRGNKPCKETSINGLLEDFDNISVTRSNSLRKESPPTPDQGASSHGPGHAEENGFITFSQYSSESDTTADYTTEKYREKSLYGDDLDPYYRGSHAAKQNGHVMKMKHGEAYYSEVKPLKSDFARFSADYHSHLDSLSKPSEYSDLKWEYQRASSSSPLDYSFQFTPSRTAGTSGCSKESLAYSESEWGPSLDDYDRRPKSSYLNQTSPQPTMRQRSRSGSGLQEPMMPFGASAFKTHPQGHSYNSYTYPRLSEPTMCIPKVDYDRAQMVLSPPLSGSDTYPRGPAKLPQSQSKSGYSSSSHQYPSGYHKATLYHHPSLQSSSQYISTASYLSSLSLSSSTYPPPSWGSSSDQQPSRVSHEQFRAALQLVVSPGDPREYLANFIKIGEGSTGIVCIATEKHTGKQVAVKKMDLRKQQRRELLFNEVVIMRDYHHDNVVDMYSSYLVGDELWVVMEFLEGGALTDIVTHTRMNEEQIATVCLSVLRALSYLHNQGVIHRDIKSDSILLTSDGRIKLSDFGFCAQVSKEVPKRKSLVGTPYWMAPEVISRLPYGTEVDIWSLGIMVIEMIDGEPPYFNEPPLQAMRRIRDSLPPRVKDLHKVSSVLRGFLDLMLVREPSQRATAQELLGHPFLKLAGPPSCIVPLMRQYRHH

[9] = target: Serine/threonine-protein kinase PAK 5 (Homo sapiens) (UniProt Q9P286); settings: at 1 µM
[10] = target: Serine/threonine-protein kinase PAK 6 (Homo sapiens) (UniProt Q9NQU5); settings: at 0.1 µM
Serine/threonine-protein kinase PAK 6 (Homo sapiens), sequence (Q9NQU5 whole entry, looked up): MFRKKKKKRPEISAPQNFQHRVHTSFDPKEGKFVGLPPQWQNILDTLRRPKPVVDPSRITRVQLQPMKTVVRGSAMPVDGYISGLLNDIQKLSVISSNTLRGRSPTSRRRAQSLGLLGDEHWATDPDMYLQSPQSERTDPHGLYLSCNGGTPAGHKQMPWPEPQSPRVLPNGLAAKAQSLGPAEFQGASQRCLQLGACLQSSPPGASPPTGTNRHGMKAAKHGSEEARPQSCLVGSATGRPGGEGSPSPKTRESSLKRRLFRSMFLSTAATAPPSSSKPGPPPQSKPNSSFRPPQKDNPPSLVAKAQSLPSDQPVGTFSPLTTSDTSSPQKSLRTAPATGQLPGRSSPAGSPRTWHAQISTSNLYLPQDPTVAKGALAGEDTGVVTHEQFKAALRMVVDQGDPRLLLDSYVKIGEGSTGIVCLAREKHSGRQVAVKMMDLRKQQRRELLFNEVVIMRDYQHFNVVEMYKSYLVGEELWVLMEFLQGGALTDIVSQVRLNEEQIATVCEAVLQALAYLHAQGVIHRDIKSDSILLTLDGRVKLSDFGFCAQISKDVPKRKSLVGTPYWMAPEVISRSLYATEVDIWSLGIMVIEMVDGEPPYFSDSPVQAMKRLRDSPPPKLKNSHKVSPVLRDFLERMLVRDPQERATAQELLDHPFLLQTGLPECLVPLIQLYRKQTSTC

[11] = target: Serine/threonine-protein kinase PAK 6 (Homo sapiens) (UniProt Q9NQU5); settings: at 1 µM
[12] = system: Tyrosine-protein kinase ABL1 (Homo sapiens), P00519 [E255K]; settings: at 0.1 µM
[13] = system: Tyrosine-protein kinase ABL1 (Homo sapiens), P00519 [E255K]; settings: at 1 µM
[14] = system: Tyrosine-protein kinase ABL1 (Homo sapiens), P00519 [H396P]; settings: at 0.1 µM
[15] = system: Tyrosine-protein kinase ABL1 (Homo sapiens), P00519 [H396P]; settings: at 1 µM
[16] = system: Tyrosine-protein kinase ABL1 (Homo sapiens), P00519 [M351T]; settings: at 0.1 µM
[17] = system: Tyrosine-protein kinase ABL1 (Homo sapiens), P00519 [M351T]; settings: at 1 µM
[18] = system: Tyrosine-protein kinase ABL1 (Homo sapiens), P00519 [Q252H]; settings: at 0.1 µM
[19] = system: Tyrosine-protein kinase ABL1 (Homo sapiens), P00519 [Q252H]; settings: at 1 µM
[20] = system: Tyrosine-protein kinase ABL1 (Homo sapiens), P00519 [T315I]; settings: at 0.1 µM

Serine/threonine-protein kinase 26 (Homo sapiens), sequence (Q9P289 2-416 limits assumed): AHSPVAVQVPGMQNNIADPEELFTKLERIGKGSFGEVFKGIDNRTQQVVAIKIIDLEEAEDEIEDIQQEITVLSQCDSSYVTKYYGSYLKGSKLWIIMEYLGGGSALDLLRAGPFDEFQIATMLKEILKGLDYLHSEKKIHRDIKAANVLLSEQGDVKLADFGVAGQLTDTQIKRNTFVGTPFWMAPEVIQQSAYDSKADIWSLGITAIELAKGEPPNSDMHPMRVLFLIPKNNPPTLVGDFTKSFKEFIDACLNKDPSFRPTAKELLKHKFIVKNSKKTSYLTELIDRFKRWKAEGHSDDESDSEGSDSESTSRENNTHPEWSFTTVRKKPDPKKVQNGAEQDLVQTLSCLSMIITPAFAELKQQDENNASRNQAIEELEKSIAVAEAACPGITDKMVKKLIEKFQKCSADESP
Serine/threonine-protein kinase PAK 1 (Homo sapiens), sequence (Q13153 whole entry): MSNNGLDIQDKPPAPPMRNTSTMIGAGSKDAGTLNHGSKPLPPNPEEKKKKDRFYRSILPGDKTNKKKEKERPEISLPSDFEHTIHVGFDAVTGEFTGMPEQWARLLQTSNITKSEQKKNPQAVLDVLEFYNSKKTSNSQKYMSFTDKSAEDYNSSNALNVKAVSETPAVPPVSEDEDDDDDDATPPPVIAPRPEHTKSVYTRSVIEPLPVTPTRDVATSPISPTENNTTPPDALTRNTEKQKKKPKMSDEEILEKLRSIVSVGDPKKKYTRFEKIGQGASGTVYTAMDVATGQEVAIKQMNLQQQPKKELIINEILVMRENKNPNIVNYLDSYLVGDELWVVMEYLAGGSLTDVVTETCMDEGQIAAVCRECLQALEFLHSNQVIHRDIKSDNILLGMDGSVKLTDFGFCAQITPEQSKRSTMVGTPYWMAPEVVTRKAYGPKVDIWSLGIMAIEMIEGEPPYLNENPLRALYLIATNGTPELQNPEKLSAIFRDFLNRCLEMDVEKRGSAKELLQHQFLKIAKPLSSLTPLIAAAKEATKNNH

SMILES | inhibition [1] | inhibition [2] | inhibition [3] | inhibition [4] | inhibition [5] | inhibition [6] | inhibition [7] | inhibition [8] | inhibition [9] | inhibition [10] | inhibition [11] | inhibition [12] | inhibition [13] | inhibition [14] | inhibition [15] | inhibition [16] | inhibition [17] | inhibition [18] | inhibition [19] | inhibition [20]
O=C1Nc2ccc(C(=O)c3ccco3)cc2C1=Cc1cc(Cl)c(O)c(Cl)c1 | 21.4% | 1.1% | 3.96% | 1.29% | 0.81% | 2.57% | 3.42% | 0.93% | 5.07% | 1.03% | 0.19% | 3.7% | 15.1% | 3.27% | 13.7% | 3.29% | 12.9% | 5.53% | 17.7% | 3.59%
CC(C)=Cc1cccc2c1/C(=N/Nc1ccc(S(N)(=O)=O)cc1)C(=O)N2 | 35.5% | -2.27% | 1.28% | 0.39% | 1.15% | 0.22% | 1.61% | 8.32% | 3.26% | 7.25% | -0.47% | 1.22% | 9.2% | 2.39% | 13.8% | 2.77% | 26.6% | 3% | 18.2% | 0.99%
CC1=C(C(=O)Nc2ccc3[nH]ncc3c2)C(c2ccc(Cl)c(Cl)c2)CC(=O)N1 (centres undefined) | -1.05% | 2.74% | 3.36% | 0.48% | -0.06% | 0.86% | 0.53% | 4.97% | -3.2% | 6.11% | 2.05% | 1.47% | -1.52% | 1.38% | 0.16% | 1.24% | 1.38% | 3.45% | 3.33% | 1.44%
CCn1c(-c2nonc2N)nc2cncc(C(=O)N3CCNCC3)c21 | 1.91% | 9.41% | 15.3% | 3.6% | 4.45% | 7.27% | 9.28% | 6.95% | 8.13% | -5.05% | 0.53% | -1.75% | 4.64% | 4.85% | 4.82% | -1.66% | -0.43% | 3.41% | 4.95% | 1.64%
COC(=O)Nc1nc2cc(Oc3cccc(NC(=O)Nc4cc(C(F)(F)F)ccc4F)c3)ccc2[nH]1 | 1.92% | 3.97% | -1.03% | -1.19% | 0.23% | -1.11% | -1.11% | 0.91% | -5.17% | 6.44% | -6.76% | 0.37% | 7.39% | 9.03% | 41.7% | 34.8% | 69.3% | 32.1% | 68.6% | 2.28%
CS(=O)(=O)CCN(CC#N)Cc1ccc(-c2ccc3ncnc(Nc4ccc(OCc5cccc(F)c5)c(Cl)c4)c3c2)o1 | 0.46% | 1.88% | 4.88% | 0.62% | 0.16% | 2.04% | 4.29% | 0.28% | -0.85% | -6.8% | -7.94% | 0.94% | 1% | 1.77% | 1.89% | 0.73% | 0.36% | 0.95% | 0.42% | -0.08%
CCn1c(-c2nonc2N)nc2c(C#CC(C)(C)O)nc(CN3CCCC3)cc21 | 7.65% | 0.14% | 2.33% | -2.93% | -0.92% | -0.82% | 0.31% | -4.5% | -1.51% | 10.8% | -0.08% | 0.01% | 0.44% | 0.09% | 0.68% | -0.36% | 2.83% | 0.06% | 3.09% | -0.43%
NS(=O)(=O)c1cccc(-c2ccc3c(NC(=O)C4CC4)n[nH]c3c2)c1 |  | -1.17% | 0.04% | -1.52% | -1.15% | -2.1% | -0.67% | 7.33% | -5.95% | 2.48% | -8.66% | 1.26% | 7.94% | 3.4% | 21.7% | 7.02% | 20.2% | 2.5% | 9.03% | 3.32%
Fc1cccc(COc2ccc(Nc3ncnc4sc(-c5cccs5)cc34)cc2Cl)c1 | -0.58% | 1.63% | 1.64% | -0.69% | -1.1% | -0.01% | 2.7% | -2.5% | -7.05% | -3.68% | -8.25% | 0.56% | 1.97% | 1.28% | 3.54% | 1.53% | 2.68% | 0.76% | 2.11% | 1.08%
NCc1ccc(-c2nc(-c3ccc(Cl)c(O)c3)c(-c3ccncc3)[nH]2)cc1 | 0.12% | 1.09% | 2.83% | -1.23% | -1.01% | -0.7% | -0.37% |  | -6.81% | 7.6% | 0.88% | 7.57% | 43.3% | 9.07% | 48.9% | 11.2% | 43.9% | 7.54% | 38.4% | 3.08%
COC(=O)Nc1nc2cc(Oc3ccc(NC(=O)Nc4cccc(C(=O)O)c4)cc3)ccc2[nH]1 | 3.41% | 0.04% | 2.31% | -0.12% | -0.31% | 0% | 0.98% | 7.82% | 3.29% | 3.13% | 4.26% | -4.91% | 3.52% | 0.4% | 9.38% | 3.52% | 19.9% | 1.92% | 14.4% | 2.13%
Nc1nc(-c2ccc3c(c2)C(=Cc2cc(Br)c(O)c(Br)c2)C(=O)N3)cs1 | 15.5% | 2.87% | -1.51% | -2.22% | -1.94% | -4.94% | -1.99% |  | -3.15% | -5.26% |  | -0.02% | 6.46% | 0.77% | 4.36% | -0.05% | 4.99% | 2.23% | 6.93% | -0.15%
O=C1NC(=O)C(c2cccc(Cl)c2)=C1Nc1ccc(O)c(Cl)c1 | 11.2% | 2.76% | 4.48% | 0.61% | -0.45% | 1.1% | 1.4% |  |  | 3.63% | -3.45% | 0.46% | -0.55% | 1.43% | 1.01% | -0.1% | 1.15% | -0.15% | 2.63% | 1.14%
